Assay outcomes deposited in PubChem BioAssay by several laboratories.
Hits are enriched below; roughly 3.4% of the tested compounds scored in any of these assays.
ANO1 activ: activators or potentiators of mouse TMEM16A chloride channel | Q8BHY3 | actives 0.3% (n = 340,000) | HEK293 TMEM16A/YFP-H148Q/I152L, iodide quench fluorescence; stronger effect = lower value | B-score at 10 µM;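 active = fluorescence-ratio B-score plate-corrected deviation score at least 3 library SD below zero, with starting fluorescence score within 5 deviations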;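 note: channel opened by trigger with iodide after compound preincubation; score built on the fluorescence ratio of max minus min over baseline; more negative score means more quench and so TMEM16A activation or potentiation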
MEKK2mut PB1 HTS: signal of MEK5 binding to mutant human MEKK2 PB1 domain; bead flow cytometry, Alexa488-MEK5 binding to MEKK2 mutant; percent response, % at 10 µM; actives 0.35% (n = 290,000); AID 1530; in the data active = percent response above about 24%, passing the limit was not always enough
MEKK3 PB1 HTS: modulators (inhibitors or enhancers) of MEK5 binding to human MEKK3 PB1 domain | Q99759 | bead-based flow cytometry, Alexa488-MEK5 binding to MEKK3; actives lie on both sides; 0 = blocked by unlabeled MEK5, 100 = vehicle | binding response (% of control), % at 10 µM | actives 1.4% (n = 290,000) | AID 1529;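 active = binding response more than 3 SD above or below the average of its plate-row segment, actives on both sides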;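 note: Alexa488 bead fluorescence after subtracting the streptavidin-only scavenger bead signal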
ANO1 block: mouse TMEM16A channel inhibition, primary screen; Q8BHY3; HEK293 TMEM16A/YFP iodide influx fluorescence, ionomycin; normalized B-score (activity score, 25-100; higher = stronger inhibition) at 10 µM; actives 1.2% (n = 310,000); AID 588511;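 active = ratio plate-corrected score three or more library SD toward inhibition, starting fluorescence score within five deviations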;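 note: score derived from kinetic fluorescence span divided by baseline fluorescence per well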
MEKK2 WT-MEK5: raises or lowers MEK5 binding to wildtype human MEKK2 PB1 domain. Q9Y2U5. bead flow cytometry, Alexa488-MEK5 binding to MEKK2 WT; actives lie on both sides. binding response (% of control), % at 10 µM. actives 1.1% (n = 290,000); in the data active = binding response below about 67% or above about 130%
NTR1 agonist: agonists of human neurotensin receptor NTR1; P30989; NTR1-U2OS beta-arrestin-GFP spot imaging, agonist mode; activation, % at 20 µM; actives 0.17% (n = 330,000);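 active = activation at or above 40% of the spot to cytoplasm intensity ratio, with at least 20 cells analyzed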;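 note: 0% = DMSO without peptide and 100% = 100 nM NTR1 peptide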
Target sequence (P30989 whole entry, looked up): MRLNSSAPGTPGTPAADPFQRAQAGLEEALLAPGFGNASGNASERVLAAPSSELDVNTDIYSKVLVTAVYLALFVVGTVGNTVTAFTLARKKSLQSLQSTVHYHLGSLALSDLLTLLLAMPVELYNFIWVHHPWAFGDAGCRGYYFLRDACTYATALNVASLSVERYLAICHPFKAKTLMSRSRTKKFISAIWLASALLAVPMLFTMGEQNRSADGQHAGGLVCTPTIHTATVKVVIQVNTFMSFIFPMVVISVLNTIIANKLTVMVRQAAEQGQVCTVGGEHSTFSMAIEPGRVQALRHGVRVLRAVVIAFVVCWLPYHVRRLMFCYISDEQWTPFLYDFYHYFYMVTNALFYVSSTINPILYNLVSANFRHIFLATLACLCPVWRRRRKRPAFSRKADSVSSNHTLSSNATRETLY
MEKK2wt confirm: raises or lowers MEK5 binding to wildtype human MEKK2, retest; shares compounds with MEKK3 PB1 HTS; AID 1892; bead flow cytometry, Alexa488-MEK5 binding to MEKK2 WT; actives lie on both sides; binding response (% of control), % at 10 µM; actives 2.4% (n = 5,900); in the data active = binding response below about 16% or above about 210%; inactive = in between
MEKK2mut-MEK5: signal of MEK5 binding to mutant human MEKK2, retest. bead flow cytometry, Alexa488-MEK5 binding to MEKK2 mutant. shares compounds with MEKK3 PB1 HTS. percent response, % at 10 µM. actives 2% (n = 5,900); in the data active = percent response mostly above about 71%, no sharp cut-off; inactive = mostly below about 38%;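 note: higher means compound restores mutant binding toward wildtype level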
MEKK3-MEK5 inh: confirmation of inhibitors of MEK5 binding to human MEKK3. actives 1.8% (n = 5,900). bead flow cytometry, Alexa488-MEK5 binding to MEKK3; stronger effect = lower value. binding response (% of control), % at 10 µM. shares compounds with MEKK3 PB1 HTS. AID 1894;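 active = binding response below 72% of control, or above a set upper limit, though filed actives all read lower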;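 note: 100% = DMSO only wells and 0% = binding blocked by excess unlabeled MEK5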
Active calls of the source: *; i = inactive; . = no result given; [ ] = dose if it differs, or a comment.

SMILES	ANO1 activ	MEKK2mut PB1 HTS	MEKK3 PB1 HTS	ANO1 block	MEKK2 WT-MEK5	NTR1 agonist	MEKK2wt confirm	MEKK2mut-MEK5	MEKK3-MEK5 inh
COc1ccc(NC(=O)COC(=O)c2ccc([N+](=O)[O-])o2)cc1Cl	i	5.0	131.0*	i	123.0	3.3	106.0	6.0	106.0
Cn1nnc2ccccc2c1=O	i	7.0	141.0*	i	129.0	-1.1	100.0	-2.0	98.0
COc1ccc(OC[C@@H](O)CNC(=O)c2cccc3c2C(=O)c2ccc(Cl)cc2S3(=O)=O)cc1	i	.	.	.	.	1.1	.	.	.
Cc1ccc2nc(SC(C(=O)Nc3ccc(F)cc3)c3ccccc3)[nH]c2c1 (centres undefined)	i	1.0	153.0*	i	123.0	10.1	88.0	5.0	103.0
CC(C)CC(=O)NC(=S)Nc1cccc(NC(=O)c2ccccc2)c1	i	-1.0	154.0*	i	105.0	-0.5	105.0	3.0	103.0
Cc1nc(Cl)c(C(=O)Nc2cccc(F)c2)c(C)c1Cl	i	-12.0	93.0	i	85.0	-0.3	.	.	.
Fc1ccc(N2CCN(c3cnc4ccccc4n3)CC2)cc1	i	6.0	109.0	i	107.0	3.3	.	.	.
CSc1nc2nc3c(cc2c(=O)n1-c1ccc(C)cc1)COC(C)(C)C3	i	29.0	129.0*	i	116.0	7.8	100.0	-2.0	104.0
Cc1cc(Cl)c(S(=O)(=O)NC2CCCC2)cc1OCC(=O)NC1CCCCC1	i	2.0	97.0	i	99.0	-0.6	.	.	.
CC(C)(C)NCc1ccc(OCc2cccs2)cc1	i	11.0	102.0	i	117.0	-1.2	.	.	.
O=C(CN1CCN(S(=O)(=O)c2ccccc2)CC1)Nc1ccccc1Cl	i	6.0	106.0	i	107.0	0.5	.	.	.
CCOC(=O)C1=C(C)Nc2ccccc2N=C1NC(=O)c1cccc(S(=O)(=O)N(C)C)c1	i	-24.0	3.0*[inhibitor]	i	3.0*[inhibitor]	-3.6	103.0	1.0	103.0
CCOc1ccccc1C(=O)NCC(=O)NC(C)c1ccc(-n2ccnc2)cc1 (centres undefined)	i	.	.	i	.	-0.1	.	.	.
Cc1ccc(NC(=O)CC2SC(=Nc3ccc(O)cc3)NC2=O)cc1 (centres undefined)	i	0.0	133.0*	i	115.0	1.1	123.0	10.0	106.0
CN(C)c1ccc(/C=C2/C=C(c3ccc4c(c3)CCCC4)OC2=O)cc1	i	-8.0	73.0*[inhibitor]	i	68.0	-1.5	81.0	-1.0	83.0
COc1ccc(NC(=O)COC(=O)CNC(=O)c2cc(OC)c(OC)c(OC)c2)cc1	i	0.0	145.0*	i	105.0	-1.4	104.0	4.0	103.0
CC1CC(C)CN(CC(O)COc2ccc3c(c2)CCC3)C1 (centres undefined)	i	1.0	152.0*	i	110.0	1.7	97.0	-3.0	98.0
CCOc1cccc2sc(N(CCCN(C)C)C(=O)c3ccc(S(=O)(=O)N4CCc5ccccc5C4)cc3)nc12	i	49.0*	113.0	i	200.0*	2.7	305.0*	126.0*	116.0
COc1ccc(CNC(=S)Nc2ccccc2)cc1	i	18.0	103.0	i	100.0	0.2	.	.	.
CCOC(=O)C1CCN(C(=O)c2cccc(NC(=O)C(CC)CC)c2)CC1	i	-12.0	81.0*[inhibitor]	i	81.0	-0.3	100.0	0.0	100.0
COc1ccc(NC(=O)c2c3c(nc4ccccc24)CCN(Cc2ccccc2)C3)c(OC)c1	i	-1.0	75.0*[inhibitor]	i	88.0	0.6	113.0	15.0	106.0
CCn1c(N2CCN(C(=O)C34CC5CC(CC(C5)C3)C4)CC2)nc2ccccc21	i	-15.0	0.0*[inhibitor]	i	0.0*[inhibitor]	1.3	99.0	-3.0	98.0
Cc1[nH]nc(SCC(=O)Nc2ccc(C#N)cc2)c1[N+](=O)[O-]	i	1.0	133.0*	i	107.0	-2.8	101.0	4.0	103.0
CCc1ccc(C2CC(c3ccco3)=NN2S(C)(=O)=O)cc1 (centres undefined)	i	55.0*	89.0	i	.	-0.5	81.0	-9.0	89.0
O=C(c1ccco1)[C@@H]1[C@@H]2C(=O)N(c3ccc(F)cc3)C(=O)[C@@H]2[C@H]2C=Cc3ccccc3N21	i	4.0	96.0	i	82.0	.	.	.	.
SMILES	ANO1 activ	MEKK2mut PB1 HTS	MEKK3 PB1 HTS	ANO1 block	MEKK2 WT-MEK5	NTR1 agonist	MEKK2wt confirm	MEKK2mut-MEK5	MEKK3-MEK5 inh
COC(CNC(=O)c1ccc(N2CCCC2=O)cc1)OC	i	-2.0	97.0	i	91.0	-3.0	.	.	.
COc1ccc(/C=N/Nc2cc(C)nc3ccccc23)cc1	i	43.0*	112.0	i	228.0*	24.7	177.0	48.0	111.0
Cc1cccc(/C=N/c2sc3c(c2C(=O)OC(C)(C)C)CCN(C)C3)c1O	i	42.0	112.0	i	141.0*	3.7	146.0	25.0	108.0
O=C(NCc1ccccc1)C(=O)NCC1OCCN1C(=O)c1cccs1 (centres undefined)	i	0.0	132.0*	i	103.0	-1.3	99.0	0.0	102.0
CCOc1cc(CNCCc2ccc(S(N)(=O)=O)cc2)ccc1OCc1ccc(Cl)cc1	i	46.0*	110.0	i	214.0*	14.0	183.0	37.0	105.0
Cc1cc(=O)oc2cc(OC(C)C(=O)NC3CCCC3)ccc12 (centres undefined)	i	1.0	100.0	i	99.0	-0.1	.	.	.
O=C(NCCNC(=O)c1ccc(Cl)cc1Cl)c1ccco1	i	-5.0	101.0	i	97.0	-1.3	.	.	.
COC(=O)C1=C(C(=O)OC)C(c2ccc(OC)c(OC)c2)c2sc(=O)[nH]c2S1 (centres undefined)	i	-17.0	55.0*[inhibitor]	i	60.0*[inhibitor]	0.3	90.0	-8.0	90.0
COc1cc(/C=C2\C(=N)N3N=C(S(C)(=O)=O)SC3=NC2=O)cc(OC)c1OCCOc1ccc(C)cc1	i	1.0	104.0	i	101.0	11.8	.	.	.
CNC(=O)C(C)NS(=O)(=O)c1ccc(F)cc1 (centres undefined)	i	2.0	101.0	i	102.0	1.2	.	.	.
O=C(NCCN1CCCCCC1)C1CCN(S(=O)(=O)N2CCOCC2)CC1	i	39.0*	107.0	i	131.0	-1.2	139.0	27.0	112.0
O=C(CSc1ccc2nnc(-c3ccc(Cl)cc3)n2n1)N1CCCc2ccccc21	i	-1.0	112.0	i	97.0	15.0	.	.	.
